Four sequences from PMC7862700, “An all-to-all approach to the identification of sequence-specific readers for epigenetic DNA modifications on cytosine” can be followed below.

What all share (experiment): DAPPL (digital affinity profiling via proximity ligation, sequencing); 10 mM Tris-HCl pH 7.5, 50 mM NaCl, 1 mM DTT, 4% glycerol, room temperature, 30 min; GST-TFs on glutathione beads, 16-mer random dsDNA library, 0.1% formaldehyde crosslink after washing; high values mean tight binding
Settings in all cases: protein: recombinant; tags: N-terminal GST; dsDNA, one strand shown

The target of one test is T1, GABPA (Homo sapiens, UniProt Q06546 1-454).
T1 sequence: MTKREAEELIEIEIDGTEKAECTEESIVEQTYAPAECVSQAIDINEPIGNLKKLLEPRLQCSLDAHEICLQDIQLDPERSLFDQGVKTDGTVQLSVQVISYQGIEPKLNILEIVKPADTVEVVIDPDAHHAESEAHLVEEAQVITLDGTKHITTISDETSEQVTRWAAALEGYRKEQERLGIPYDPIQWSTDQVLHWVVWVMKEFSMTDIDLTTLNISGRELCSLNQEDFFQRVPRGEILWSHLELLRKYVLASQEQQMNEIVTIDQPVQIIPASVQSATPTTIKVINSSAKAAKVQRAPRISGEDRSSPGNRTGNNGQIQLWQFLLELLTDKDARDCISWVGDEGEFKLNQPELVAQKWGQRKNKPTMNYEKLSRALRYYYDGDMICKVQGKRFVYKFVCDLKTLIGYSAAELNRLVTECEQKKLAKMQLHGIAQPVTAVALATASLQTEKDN
In outline: (§1)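 Human transcription factors carrying a GST fusion were produced in yeast, bound to glutathione beads, tagged with DNA barcodes and pooled together with a tag-only sample. Each pool was held with 200 nmole of a random double-stranded 16-mer DNA library in Tris/NaCl/DTT/glycerol buffer for 30 min at room temperature, then washed, crosslinked in 0.1% formaldehyde, proximity-ligated with BsaI/T4 ligase (1 h, 37 °C), PCR-amplified and sequenced on an Illumina NextSeq500. Binding signal is the read frequency of each hexamer for a given factor divided by its frequency in the tag-only sample.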

Another test has as its target ELF1 (Homo sapiens, UniProt P32519 1-619). In outline:
as §1

The target of the next test is T2, ELK3 (Homo sapiens, UniProt P41970 1-407).
T2 sequence: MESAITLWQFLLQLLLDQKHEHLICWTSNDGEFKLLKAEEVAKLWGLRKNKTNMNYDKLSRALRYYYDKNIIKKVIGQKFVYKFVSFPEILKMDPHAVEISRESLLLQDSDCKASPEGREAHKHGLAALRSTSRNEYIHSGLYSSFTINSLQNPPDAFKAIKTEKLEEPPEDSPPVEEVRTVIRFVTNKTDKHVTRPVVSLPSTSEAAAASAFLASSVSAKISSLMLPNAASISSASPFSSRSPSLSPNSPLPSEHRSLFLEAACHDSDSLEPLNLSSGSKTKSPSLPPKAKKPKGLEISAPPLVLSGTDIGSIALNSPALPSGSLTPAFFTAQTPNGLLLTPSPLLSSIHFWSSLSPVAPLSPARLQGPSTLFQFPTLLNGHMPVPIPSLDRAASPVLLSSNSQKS
In outline: as §1

In another test the target is ELF4 (Homo sapiens, UniProt Q99607 1-663). The procedure, abridged: as §1
ELF4, sequence (Q99607 whole entry): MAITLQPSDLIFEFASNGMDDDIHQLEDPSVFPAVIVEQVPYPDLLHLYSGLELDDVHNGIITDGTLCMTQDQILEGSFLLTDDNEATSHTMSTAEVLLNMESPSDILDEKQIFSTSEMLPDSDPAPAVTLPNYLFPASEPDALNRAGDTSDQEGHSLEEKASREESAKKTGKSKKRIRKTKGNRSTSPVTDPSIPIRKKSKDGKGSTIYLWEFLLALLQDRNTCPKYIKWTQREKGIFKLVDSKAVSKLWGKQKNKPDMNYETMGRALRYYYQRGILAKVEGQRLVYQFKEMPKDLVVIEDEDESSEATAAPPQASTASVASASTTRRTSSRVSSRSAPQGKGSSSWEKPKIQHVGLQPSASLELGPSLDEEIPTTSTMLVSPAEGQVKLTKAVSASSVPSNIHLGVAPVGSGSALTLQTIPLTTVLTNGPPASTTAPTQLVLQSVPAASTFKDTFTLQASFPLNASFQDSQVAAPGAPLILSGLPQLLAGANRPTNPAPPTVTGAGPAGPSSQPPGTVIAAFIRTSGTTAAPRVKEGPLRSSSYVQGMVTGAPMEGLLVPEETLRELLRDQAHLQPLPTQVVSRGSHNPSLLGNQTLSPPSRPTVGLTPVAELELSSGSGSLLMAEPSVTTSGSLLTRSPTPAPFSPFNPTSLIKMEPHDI
For another test, the target named is T3, ELK4 (Homo sapiens, UniProt P28324-2 1-405).
T3 sequence: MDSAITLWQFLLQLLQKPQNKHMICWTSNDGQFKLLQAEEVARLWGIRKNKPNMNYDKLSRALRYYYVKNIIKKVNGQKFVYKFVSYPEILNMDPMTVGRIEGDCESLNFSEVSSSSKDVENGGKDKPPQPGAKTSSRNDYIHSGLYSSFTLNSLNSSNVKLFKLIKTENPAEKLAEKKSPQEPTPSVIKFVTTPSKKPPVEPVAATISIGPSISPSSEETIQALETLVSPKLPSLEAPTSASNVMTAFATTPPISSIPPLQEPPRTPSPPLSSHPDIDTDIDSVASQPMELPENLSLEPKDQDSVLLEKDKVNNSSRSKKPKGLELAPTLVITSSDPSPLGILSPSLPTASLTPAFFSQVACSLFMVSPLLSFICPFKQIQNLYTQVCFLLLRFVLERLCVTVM
In outline:
as §1

A further test deals with T4, ETV2 (Homo sapiens, UniProt O00321 1-342).
T4 sequence: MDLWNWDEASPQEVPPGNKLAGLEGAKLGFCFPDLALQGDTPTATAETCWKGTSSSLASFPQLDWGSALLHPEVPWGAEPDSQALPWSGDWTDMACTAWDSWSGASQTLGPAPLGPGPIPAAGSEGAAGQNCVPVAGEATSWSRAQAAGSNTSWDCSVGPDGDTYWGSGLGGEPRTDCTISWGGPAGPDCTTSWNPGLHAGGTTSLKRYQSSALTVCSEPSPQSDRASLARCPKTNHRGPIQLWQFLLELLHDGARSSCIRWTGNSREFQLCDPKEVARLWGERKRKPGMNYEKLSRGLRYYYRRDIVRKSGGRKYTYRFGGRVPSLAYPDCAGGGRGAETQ
The procedure, abridged:
as §1

A further test has as its target T5, ERF (Homo sapiens, UniProt P50548 1-548).
T5 sequence: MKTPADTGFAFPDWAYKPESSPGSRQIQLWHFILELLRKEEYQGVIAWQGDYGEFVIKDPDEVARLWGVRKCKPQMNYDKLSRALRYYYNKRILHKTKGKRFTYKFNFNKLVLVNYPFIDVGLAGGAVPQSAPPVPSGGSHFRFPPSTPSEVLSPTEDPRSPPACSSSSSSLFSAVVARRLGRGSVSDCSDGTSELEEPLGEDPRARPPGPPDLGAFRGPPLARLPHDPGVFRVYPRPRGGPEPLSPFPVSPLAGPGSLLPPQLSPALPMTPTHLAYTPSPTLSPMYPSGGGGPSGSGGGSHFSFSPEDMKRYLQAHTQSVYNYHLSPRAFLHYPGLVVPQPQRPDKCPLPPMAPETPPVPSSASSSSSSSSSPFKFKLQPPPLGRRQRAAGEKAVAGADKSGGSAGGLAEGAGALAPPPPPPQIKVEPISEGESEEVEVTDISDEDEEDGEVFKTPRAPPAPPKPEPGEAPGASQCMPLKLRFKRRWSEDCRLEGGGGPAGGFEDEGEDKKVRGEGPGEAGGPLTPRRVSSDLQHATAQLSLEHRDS
The procedure, abridged: as §1

The target of a further test is T6, ELK1 (Homo sapiens, UniProt P19419 1-428).
T6 sequence: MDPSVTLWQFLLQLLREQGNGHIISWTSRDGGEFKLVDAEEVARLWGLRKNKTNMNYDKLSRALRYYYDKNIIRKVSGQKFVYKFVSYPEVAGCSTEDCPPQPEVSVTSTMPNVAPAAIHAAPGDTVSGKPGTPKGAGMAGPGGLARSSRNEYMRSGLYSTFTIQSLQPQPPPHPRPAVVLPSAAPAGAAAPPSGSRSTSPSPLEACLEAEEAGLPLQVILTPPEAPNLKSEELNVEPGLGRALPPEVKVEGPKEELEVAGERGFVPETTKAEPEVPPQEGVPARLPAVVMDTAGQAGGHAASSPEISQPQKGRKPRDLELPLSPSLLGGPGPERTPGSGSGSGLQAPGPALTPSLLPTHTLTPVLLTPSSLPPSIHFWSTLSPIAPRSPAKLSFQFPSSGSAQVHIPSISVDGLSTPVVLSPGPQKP
The procedure, abridged:
as §1

The next test deals with T7, FEV (Homo sapiens, UniProt Q99581 1-238).
T7 sequence: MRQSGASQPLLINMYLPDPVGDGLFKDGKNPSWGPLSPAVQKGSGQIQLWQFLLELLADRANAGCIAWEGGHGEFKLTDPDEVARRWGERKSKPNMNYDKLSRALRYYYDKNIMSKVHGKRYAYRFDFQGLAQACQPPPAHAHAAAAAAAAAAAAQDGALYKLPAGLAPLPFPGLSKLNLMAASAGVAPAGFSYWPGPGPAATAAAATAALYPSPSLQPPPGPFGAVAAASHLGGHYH
In outline: as §1

Another test addresses T8, ELF3 (Homo sapiens, UniProt P78545 1-371).
T8 sequence: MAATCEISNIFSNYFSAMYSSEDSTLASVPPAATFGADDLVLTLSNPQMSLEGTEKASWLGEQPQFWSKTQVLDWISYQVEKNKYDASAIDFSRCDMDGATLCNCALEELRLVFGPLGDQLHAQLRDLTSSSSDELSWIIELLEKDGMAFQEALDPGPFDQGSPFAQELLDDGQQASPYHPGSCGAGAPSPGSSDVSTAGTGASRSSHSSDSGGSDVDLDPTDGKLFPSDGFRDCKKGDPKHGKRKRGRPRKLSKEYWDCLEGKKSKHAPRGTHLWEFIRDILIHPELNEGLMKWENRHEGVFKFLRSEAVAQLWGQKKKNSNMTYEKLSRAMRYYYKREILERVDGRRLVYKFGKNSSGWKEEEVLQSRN
In outline: as §1

For a further test, the target named is ETV1 (Homo sapiens, UniProt P50549 1-477). The procedure, abridged: as §1
ETV1, sequence (P50549 whole entry): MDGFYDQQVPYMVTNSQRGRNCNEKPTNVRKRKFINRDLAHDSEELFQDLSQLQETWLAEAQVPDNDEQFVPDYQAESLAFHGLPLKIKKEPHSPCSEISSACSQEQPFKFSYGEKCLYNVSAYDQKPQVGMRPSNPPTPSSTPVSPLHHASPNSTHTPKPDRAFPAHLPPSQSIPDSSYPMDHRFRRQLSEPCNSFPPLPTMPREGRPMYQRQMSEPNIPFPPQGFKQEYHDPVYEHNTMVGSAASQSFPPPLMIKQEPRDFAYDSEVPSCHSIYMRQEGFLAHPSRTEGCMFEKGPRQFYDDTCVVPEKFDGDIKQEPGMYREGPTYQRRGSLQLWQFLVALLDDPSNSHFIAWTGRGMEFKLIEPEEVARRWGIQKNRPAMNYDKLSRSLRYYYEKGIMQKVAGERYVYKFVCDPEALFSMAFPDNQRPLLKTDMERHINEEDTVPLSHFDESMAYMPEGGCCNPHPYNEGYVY
Another test concerns the target T9, ETV3L (Homo sapiens, UniProt Q6ZN32 1-361).
T9 sequence: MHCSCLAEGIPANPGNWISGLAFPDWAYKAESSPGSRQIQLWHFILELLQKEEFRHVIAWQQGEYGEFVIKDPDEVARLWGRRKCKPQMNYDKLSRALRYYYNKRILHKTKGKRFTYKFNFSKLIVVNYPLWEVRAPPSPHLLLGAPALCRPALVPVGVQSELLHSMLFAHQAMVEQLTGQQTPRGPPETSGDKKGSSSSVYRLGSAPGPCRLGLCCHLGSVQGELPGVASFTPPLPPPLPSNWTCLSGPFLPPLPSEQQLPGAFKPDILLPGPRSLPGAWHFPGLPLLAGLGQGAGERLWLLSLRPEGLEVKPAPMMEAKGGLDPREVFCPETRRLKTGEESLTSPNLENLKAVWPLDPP
In outline:
as §1

A further test addresses T10, EHF (Homo sapiens, UniProt Q9NZC4 1-300).
T10 sequence: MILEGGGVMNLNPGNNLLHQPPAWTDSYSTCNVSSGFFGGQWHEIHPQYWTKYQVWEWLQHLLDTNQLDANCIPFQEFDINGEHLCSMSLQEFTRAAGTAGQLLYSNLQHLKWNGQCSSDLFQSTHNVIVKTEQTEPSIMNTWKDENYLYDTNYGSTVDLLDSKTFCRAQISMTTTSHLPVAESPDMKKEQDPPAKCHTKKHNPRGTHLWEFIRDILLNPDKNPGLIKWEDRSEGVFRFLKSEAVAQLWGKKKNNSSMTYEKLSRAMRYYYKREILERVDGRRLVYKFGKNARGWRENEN
In outline: as §1

The next test deals with T11, ETS2 (Homo sapiens, UniProt P15036 1-469).
T11 sequence: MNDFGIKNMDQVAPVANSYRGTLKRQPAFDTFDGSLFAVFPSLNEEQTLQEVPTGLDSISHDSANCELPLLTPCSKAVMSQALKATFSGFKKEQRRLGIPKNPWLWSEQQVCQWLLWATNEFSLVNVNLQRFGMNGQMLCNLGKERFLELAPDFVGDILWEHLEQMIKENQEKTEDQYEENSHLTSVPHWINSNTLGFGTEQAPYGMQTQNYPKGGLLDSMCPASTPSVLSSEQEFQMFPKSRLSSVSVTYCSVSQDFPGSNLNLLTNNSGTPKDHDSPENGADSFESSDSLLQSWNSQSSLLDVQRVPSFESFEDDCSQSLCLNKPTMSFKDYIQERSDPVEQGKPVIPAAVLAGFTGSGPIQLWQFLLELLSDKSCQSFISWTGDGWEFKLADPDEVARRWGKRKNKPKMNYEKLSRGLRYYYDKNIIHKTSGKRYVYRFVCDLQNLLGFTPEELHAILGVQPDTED
The procedure, abridged: as §1

ELF1, sequence (P32519 whole entry): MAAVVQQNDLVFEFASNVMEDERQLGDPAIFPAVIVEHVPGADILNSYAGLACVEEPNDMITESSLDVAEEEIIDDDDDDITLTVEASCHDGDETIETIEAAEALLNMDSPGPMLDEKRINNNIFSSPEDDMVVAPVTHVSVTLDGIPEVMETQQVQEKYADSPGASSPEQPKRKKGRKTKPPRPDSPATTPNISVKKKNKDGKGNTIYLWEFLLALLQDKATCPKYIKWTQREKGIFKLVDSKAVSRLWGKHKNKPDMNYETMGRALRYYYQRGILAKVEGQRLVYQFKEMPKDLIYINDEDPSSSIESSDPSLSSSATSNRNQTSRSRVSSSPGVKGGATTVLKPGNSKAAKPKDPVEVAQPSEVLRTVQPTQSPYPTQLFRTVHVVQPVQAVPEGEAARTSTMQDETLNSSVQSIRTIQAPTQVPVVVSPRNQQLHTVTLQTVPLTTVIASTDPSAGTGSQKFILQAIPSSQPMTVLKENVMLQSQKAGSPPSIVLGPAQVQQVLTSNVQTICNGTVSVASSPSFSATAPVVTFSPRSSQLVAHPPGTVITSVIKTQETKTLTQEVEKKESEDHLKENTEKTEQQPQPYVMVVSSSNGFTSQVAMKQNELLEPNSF

As for CGCACC, the binding signal in the test with GABPA is 1.03 fold enrichment (6-mer frequency, TF over GST control); with ELF1, 1.03 fold enrichment (6-mer frequency, TF over GST control); in the test with ELK3, 1.05 fold enrichment (6-mer frequency, TF over GST control); with ELF4, 1.03 fold enrichment (6-mer frequency, TF over GST control); with ELK4 it was 1.13 fold enrichment (6-mer frequency, TF over GST control); in the test with ETV2, 1.1 fold enrichment (6-mer frequency, TF over GST control). In addition, the binding signal in the test with ERF is 1.01 fold enrichment (6-mer frequency, TF over GST control).

On to CTGAGG, for which the binding signal in the test with ELK4 was 1.02 fold enrichment (6-mer frequency, TF over GST control).

As to CATCAA, the binding signal in the test with ELK1 is 1.01 fold enrichment (6-mer frequency, TF over GST control); with GABPA, 1.03 fold enrichment (6-mer frequency, TF over GST control); with ELF1, 1.03 fold enrichment (6-mer frequency, TF over GST control); with ELK3, 1.07 fold enrichment (6-mer frequency, TF over GST control); in the test with FEV it was 1 fold enrichment (6-mer frequency, TF over GST control); with ELF4, 1.05 fold enrichment (6-mer frequency, TF over GST control). The binding signal was 1.03 fold enrichment (6-mer frequency, TF over GST control) with ELF3; 1.01 fold enrichment (6-mer frequency, TF over GST control) with ETV1; 1.02 fold enrichment (6-mer frequency, TF over GST control) with ERF; 1.08 fold enrichment (6-mer frequency, TF over GST control) in the test with ETV3L.

Take TCATTG: the binding signal is 1.01 fold enrichment (6-mer frequency, TF over GST control) in the test with ELK1; 1 fold enrichment (6-mer frequency, TF over GST control) in the test with GABPA; 1.03 fold enrichment (6-mer frequency, TF over GST control) with ELF1; 1.03 fold enrichment (6-mer frequency, TF over GST control) with EHF; 1.07 fold enrichment (6-mer frequency, TF over GST control) with ELK4; 1.04 fold enrichment (6-mer frequency, TF over GST control) in the test with ERF. The binding signal with ETV3L was 1.04 fold enrichment (6-mer frequency, TF over GST control); in the test with ETS2, 1 fold enrichment (6-mer frequency, TF over GST control).
